# Assay results reported in PubChem BioAssay (NCATS).
# Records with an inconclusive call do not appear. A call without a number means that no potency is given here. A number with no mark means an inactive call. The source made the active and inactive calls. Calls follow the shape of the dose curve; as a rule, active = well fitted inhibition curve with a large enough effect; inconclusive = small, poorly fitted or top-dose-only effect; inactive = flat fitted curve, though single readings scatter.
# Legend:
# [1] = qHTS profiling for inhibitors of Plasmodium falciparum proliferation (AID 504749); also: nearly all actives have a fitted effect of over 60% in size; conditions: P. falciparum in erythrocytes, SYBR Green DNA, 72 h
# Outline: (§1)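 Each compound contacts P. falciparum-infected red blood cells for 72 h at 37 C; lysis buffer (Tris, EDTA, saponin, Triton X, SYBR Green I) is added and fluorescence measured next morning; values normalized to controls.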
# 3D7 = assay: as above; conditions: P. falciparum in erythrocytes, SYBR Green DNA, 72 h; series mostly up to 28.7 µM
# Outline: as §1
# 7G8 = assay: as above; conditions: P. falciparum in erythrocytes, SYBR Green DNA, 72 h; series mostly up to 28.7 µM
# Outline: as §1
# AA1029 = assay: as above; conditions: P. falciparum in erythrocytes, SYBR Green DNA, 72 h; series mostly up to 28.7 µM
# Outline: as §1
# AS120 = assay: as above; conditions: P. falciparum in erythrocytes, SYBR Green DNA, 72 h; series mostly up to 28.7 µM
# Outline: as §1
# ATS189 = assay: as above; conditions: P. falciparum in erythrocytes, SYBR Green DNA, 72 h; series mostly up to 28.7 µM
# Outline: as §1
# ATS95 = assay: as above; conditions: P. falciparum in erythrocytes, SYBR Green DNA, 72 h; series mostly up to 28.7 µM
# Outline: as §1
# C2A = assay: as above; conditions: P. falciparum in erythrocytes, SYBR Green DNA, 72 h; series mostly up to 28.7 µM
# Outline: as §1
# CP185 = assay: as above; conditions: P. falciparum in erythrocytes, SYBR Green DNA, 72 h; series mostly up to 28.7 µM
# Outline: as §1
# CP191 = assay: as above; conditions: P. falciparum in erythrocytes, SYBR Green DNA, 72 h; series mostly up to 28.7 µM
# Outline: as §1
# CP194 = assay: as above; conditions: P. falciparum in erythrocytes, SYBR Green DNA, 72 h; series mostly up to 28.7 µM
# Outline: as §1
# CP201 = assay: as above; conditions: P. falciparum in erythrocytes, SYBR Green DNA, 72 h; series mostly up to 28.7 µM
# Outline: as §1
# CP211 = assay: as above; conditions: P. falciparum in erythrocytes, SYBR Green DNA, 72 h; series mostly up to 28.7 µM
# Outline: as §1
# CP215 = assay: as above; conditions: P. falciparum in erythrocytes, SYBR Green DNA, 72 h; series mostly up to 28.7 µM
# Outline: as §1
# CP217 = assay: as above; conditions: P. falciparum in erythrocytes, SYBR Green DNA, 72 h; series mostly up to 28.7 µM
# Outline: as §1
# CP237 = assay: as above; conditions: P. falciparum in erythrocytes, SYBR Green DNA, 72 h; series mostly up to 28.7 µM
# Outline: as §1
# CP238 = assay: as above; conditions: P. falciparum in erythrocytes, SYBR Green DNA, 72 h; series mostly up to 28.7 µM
# Outline: as §1
# CP247 = assay: as above; conditions: P. falciparum in erythrocytes, SYBR Green DNA, 72 h; series mostly up to 28.7 µM
# Outline: as §1
# CP192 = assay: as above; conditions: P. falciparum in erythrocytes, SYBR Green DNA, 72 h; series mostly up to 28.7 µM
# Outline: as §1
# CP203 = assay: as above; conditions: P. falciparum in erythrocytes, SYBR Green DNA, 72 h; series mostly up to 28.7 µM
# Outline: as §1
# [2] = at 28.7 µM (top of the series), parasite line A
# [3] = at 28.7 µM (top of the series), parasite line B
# [4] = at 12.8 µM (top of the series), parasite line A
# [5] = at 12.8 µM (top of the series), parasite line B
# Potency is read from the fitted curve at half-maximal effect.
structure (smiles),measurement,setting,value
CCN(CC)S(=O)(=O)c1ccc(C(=O)O)cc1,"activity, negative = inhibition",[1]; [2],7.39%
same,"activity, negative = inhibition",[1]; [3],20.6%
same,Potency,3D7,inactive
same,Potency,7G8,inactive
same,Potency,AA1029,inactive
same,Potency,AS120,inactive
same,Potency,ATS189,inactive
same,Potency,ATS95,inactive
same,Potency,C2A,inactive
same,Potency,CP185,inactive
same,outcome,CP191,inactive
same,outcome,CP194,inactive
same,outcome,CP201,inactive
same,outcome,CP211,inactive
same,Potency,CP215,inactive
same,outcome,CP217,inactive
same,Potency,CP237,inactive
same,Potency,CP238,inactive
same,Potency,CP247,inactive
CCN(CC)CCc1nc(-c2ccccc2)no1,"activity, negative = inhibition",[1]; [4],-7.93%
same,"activity, negative = inhibition",[1]; [5],-5.26%
same,Potency,3D7,inactive
same,Potency,7G8,inactive
same,Potency,AA1029,inactive
same,Potency,AS120,inactive
same,Potency,ATS189,inactive
same,Potency,ATS95,inactive
same,Potency,C2A,inactive
same,Potency,CP185,inactive
same,outcome,CP191,inactive
same,outcome,CP192,inactive
same,outcome,CP194,inactive
same,outcome,CP201,inactive
same,outcome,CP211,inactive
same,Potency,CP215,inactive
same,outcome,CP217,inactive
same,Potency,CP237,inactive
same,Potency,CP238,inactive
same,Potency,CP247,inactive
O=C(Cn1ccnc1[N+](=O)[O-])NCCO,"activity, negative = inhibition",[1]; [2],4.18%
same,"activity, negative = inhibition",[1]; [3],-2.11%
same,Potency,3D7,inactive
same,Potency,7G8,inactive
same,Potency,AA1029,inactive
same,Potency,AS120,inactive
same,Potency,ATS189,inactive
same,Potency,ATS95,inactive
same,Potency,C2A,inactive
same,Potency,CP185,inactive
same,outcome,CP191,inactive
same,outcome,CP192,inactive
same,outcome,CP194,inactive
same,outcome,CP201,inactive
same,outcome,CP211,inactive
same,Potency,CP215,inactive
same,outcome,CP217,inactive
same,Potency,CP237,inactive
same,Potency,CP238,inactive
same,Potency,CP247,inactive
CCCCCCCCCCOc1cc2c(=O)c(C(=O)OCC)c[nH]c2cc1OCC,Potency,[1]; parasite line A,0.9 nM (active)
same,Potency,[1]; parasite line B,2.2 nM (active)
same,Potency,3D7,2.2 nM (active)
same,Potency,7G8,2.8 nM (active)
same,Potency,AA1029,2.5 nM (active)
same,Potency,AS120,2 nM (active)
same,Potency,ATS189,1.3 nM (active)
same,Potency,ATS95,2.8 nM (active)
same,Potency,C2A,10 nM (active)
same,Potency,CP185,2.2 nM (active)
same,outcome,CP192,inactive
same,outcome,CP217,inactive
same,Potency,CP237,3.5 nM (active)
same,Potency,CP238,2.8 nM (active)
same,Potency,CP247,0.3 nM (active)
COc1ccc2cc(CCC(C)=O)ccc2c1,"activity, negative = inhibition",[1]; [4],8.55%
same,"activity, negative = inhibition",[1]; [5],1.23%
same,Potency,3D7,inactive
same,Potency,7G8,inactive
same,Potency,AA1029,inactive
same,Potency,ATS189,inactive
same,Potency,ATS95,inactive
same,Potency,C2A,inactive
same,Potency,CP185,inactive
same,outcome,CP191,inactive
same,outcome,CP192,inactive
same,outcome,CP194,inactive
same,outcome,CP201,inactive
same,Potency,CP203,inactive
same,outcome,CP211,inactive
same,Potency,CP215,inactive
same,outcome,CP217,inactive
same,Potency,CP237,inactive
same,Potency,CP238,inactive
same,Potency,CP247,inactive
CNc1c2c(nn1C)CCCC2,"activity, negative = inhibition",[1]; [2],6.6%
same,"activity, negative = inhibition",[1]; [3],23%
same,Potency,3D7,inactive
same,Potency,7G8,inactive
same,Potency,AA1029,inactive
same,Potency,AS120,inactive
same,Potency,ATS189,inactive
same,Potency,ATS95,inactive
same,Potency,C2A,inactive
same,Potency,CP185,inactive
same,outcome,CP191,inactive
same,outcome,CP192,inactive
same,outcome,CP194,inactive
same,outcome,CP201,inactive
same,outcome,CP211,inactive
same,Potency,CP215,inactive
same,outcome,CP217,inactive
same,Potency,CP237,inactive
same,Potency,CP238,inactive
same,Potency,CP247,inactive
FC(F)(F)C(Cl)Br (centres undefined),"activity, negative = inhibition",[1]; [2],6.28%
same,"activity, negative = inhibition",[1]; [3],10.7%
same,Potency,3D7,inactive
same,Potency,7G8,inactive
same,Potency,AA1029,inactive
same,Potency,AS120,inactive
same,Potency,ATS189,inactive
same,Potency,ATS95,inactive
same,Potency,C2A,inactive
same,Potency,CP185,inactive
same,outcome,CP191,inactive
same,outcome,CP192,inactive
same,outcome,CP201,inactive
same,Potency,CP203,inactive
same,outcome,CP211,inactive
same,Potency,CP215,inactive
same,outcome,CP217,inactive
same,Potency,CP237,inactive
same,Potency,CP238,inactive
same,Potency,CP247,inactive
CC(=O)OCC(COC(C)=O)OC(C)=O,"activity, negative = inhibition",[1]; [2],4.58%
same,"activity, negative = inhibition",[1]; [3],8.38%
same,Potency,3D7,inactive
same,Potency,7G8,inactive
same,Potency,AA1029,inactive
same,Potency,AS120,inactive
same,Potency,ATS189,inactive
same,Potency,ATS95,inactive
same,Potency,C2A,inactive
same,Potency,CP185,inactive
same,outcome,CP191,inactive
same,outcome,CP194,inactive
same,outcome,CP201,inactive
same,Potency,CP203,inactive
same,outcome,CP211,inactive
same,Potency,CP215,inactive
same,outcome,CP217,inactive
same,Potency,CP237,inactive
same,Potency,CP238,inactive
same,Potency,CP247,inactive
Cc1cc(O)cc(C)c1Cl,"activity, negative = inhibition",[1]; [2],-2.51%
same,"activity, negative = inhibition",[1]; [3],-4.56%
same,Potency,3D7,inactive
same,Potency,7G8,10000 nM (active)
same,Potency,AA1029,inactive
same,Potency,AS120,inactive
same,Potency,C2A,inactive
same,Potency,CP185,inactive
same,outcome,CP192,inactive
same,outcome,CP194,inactive
same,outcome,CP201,inactive
same,Potency,CP203,inactive
same,outcome,CP211,inactive
same,Potency,CP215,inactive
same,outcome,CP217,inactive
same,Potency,CP237,inactive
same,Potency,CP238,inactive
same,Potency,CP247,inactive
CC(=O)N(CC(O)CO)c1c(I)c(C(=O)NCC(O)CO)c(I)c(C(=O)NCC(O)CO)c1I (centres undefined),"activity, negative = inhibition",[1]; [2],7.48%
same,"activity, negative = inhibition",[1]; [3],5.34%
same,Potency,3D7,inactive
same,Potency,7G8,11200 nM (active)
same,Potency,AA1029,inactive
same,Potency,AS120,inactive
same,Potency,ATS95,inactive
same,Potency,C2A,inactive
same,Potency,CP185,inactive
same,outcome,CP192,inactive
same,outcome,CP194,inactive
same,outcome,CP201,inactive
same,Potency,CP203,inactive
same,outcome,CP211,inactive
same,Potency,CP215,inactive
same,outcome,CP217,inactive
same,Potency,CP237,inactive
same,Potency,CP238,inactive
same,Potency,CP247,inactive
O=C(O)c1cc(=O)c2ccccc2o1,"activity, negative = inhibition",[1]; [2],-22.1%
same,"activity, negative = inhibition",[1]; [3],5.99%
same,Potency,3D7,inactive
same,Potency,7G8,inactive
same,Potency,AA1029,inactive
same,Potency,AS120,inactive
same,Potency,ATS189,inactive
same,Potency,ATS95,inactive
same,Potency,C2A,inactive
same,Potency,CP185,inactive
same,outcome,CP191,inactive
same,outcome,CP192,inactive
same,outcome,CP194,inactive
same,outcome,CP201,inactive
same,outcome,CP211,inactive
same,Potency,CP215,inactive
same,outcome,CP217,inactive
same,Potency,CP237,inactive
same,Potency,CP238,inactive
same,Potency,CP247,inactive
COC(=O)c1ccccc1C(=O)c1ccc(OCCN2CCCCC2)cc1,"activity, negative = inhibition",[1]; [2],9.58%
same,"activity, negative = inhibition",[1]; [3],5.94%
same,Potency,3D7,inactive
same,Potency,7G8,inactive
same,Potency,AA1029,inactive
same,Potency,AS120,inactive
same,Potency,ATS189,inactive
same,Potency,ATS95,inactive
same,Potency,C2A,inactive
same,Potency,CP185,inactive
same,outcome,CP191,inactive
same,outcome,CP192,inactive
same,outcome,CP194,inactive
same,outcome,CP201,inactive
same,outcome,CP211,inactive
same,Potency,CP215,inactive
same,outcome,CP217,inactive
same,Potency,CP238,inactive
same,Potency,CP247,inactive
NC(=O)c1ccc([N+](=O)[O-])cc1Cl,"activity, negative = inhibition",[1]; [2],-8.53%
same,"activity, negative = inhibition",[1]; [3],6.47%
same,Potency,3D7,inactive
same,Potency,7G8,8910 nM (active)
same,Potency,AA1029,inactive
same,Potency,AS120,inactive
same,Potency,ATS95,inactive
same,Potency,C2A,inactive
same,Potency,CP185,inactive
same,outcome,CP192,inactive
same,outcome,CP194,inactive
same,outcome,CP201,inactive
same,Potency,CP203,inactive
same,outcome,CP211,inactive
same,Potency,CP215,inactive
same,outcome,CP217,inactive
same,Potency,CP237,inactive
same,Potency,CP238,inactive
same,Potency,CP247,inactive
CCN(CC)CCOC(=O)C(c1ccccc1)c1ccccc1,"activity, negative = inhibition",[1]; [2],-8.73%
same,"activity, negative = inhibition",[1]; [3],-12.1%
same,Potency,3D7,inactive
same,Potency,AA1029,inactive
same,Potency,AS120,inactive
same,Potency,ATS189,inactive
same,Potency,ATS95,inactive
same,Potency,C2A,inactive
same,Potency,CP185,inactive
same,outcome,CP191,inactive
same,outcome,CP192,inactive
same,outcome,CP194,inactive
same,outcome,CP201,inactive
same,Potency,CP203,inactive
same,outcome,CP211,inactive
same,Potency,CP215,inactive
same,outcome,CP217,inactive
same,Potency,CP237,inactive
same,Potency,CP238,inactive
same,Potency,CP247,inactive
